CHX counter – counter-screen for Shiga toxin inhibitors: cycloheximide protein synthesis inhibition; cell reporter, cycloheximide protein synthesis inhibition counterscreen; max response, %; hit rate 12% among 300,000; AID 2314; in the data active = max response mostly above about 13%, no sharp cut-off; inactive = mostly below about 14%; note: read at 38.3 µM for the half of the compounds with a filed dose; 0% is about no effect
AMA1-RON2 inh – AMA1-RON2 (P. falciparum) interaction inhibition. AlphaScreen AMA1-biotinylated RON2 peptide binding. Potency, µM (highest dose often 58.2 µM), without a hit: at the top dose activity change, negative = inhibition, most hits filed as inhibitors. hit rate 0.2% among 360,000. AID 720542;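 note: potency is the fitted concentration of half-maximal effect; 0% = vehicle wells and -100% = peptide control; nearly all actives have a fitted effect of over 45% in size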
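AMA1 (3D7) with his tag at 25 nM final met compounds first, then biotinylated RON2 peptide at 25 nM; detection used donor plus acceptor beads, 10 µg/mL apiece, read by AlphaScreen after 30 min at room temperature.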
Pf growth 48h – P. falciparum growth inhibition at 48 hours (one generation); Potency, µM (doses to about 28.7 µM), inactives show top-dose activity change, negative = inhibition, usual class: inhibitors; P. falciparum luciferase growth in erythrocytes, 48 h; hit rate 5.9% among 310,000; note: potency is the fitted concentration of half-maximal effect; % is set by controls: 0 for no effect and ±100 for the full control effect
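Here the parasites carry a stable luciferase gene and grow inside erythrocytes in Albumax-based RPMI medium with compound for one erythrocytic cycle. Activity is scored as loss of luminescent signal.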
Pf growth 96h – P. falciparum growth inhibition at 96 hour, primary screen for plastid delayed-death inhibitors | P. falciparum luciferase reporter growth, 96 h | Potency, µM (titrated, usually from 28.7 µM), without a hit: at the highest dose activity change, negative = inhibition, most hits filed as inhibitors | hit rate 6.9% among 320,000; note: potency is the fitted concentration of half-maximal effect; % is set by controls: 0 for no effect and ±100 for the full control effect
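Cell-based qHTS: luciferase-tagged P. falciparum in erythrocytes (2% hematocrit, 0.05% parasitemia final) incubated with compounds for 96 hours, 37 C, 5% CO2; luciferase detection reagent then added and luminescence measured.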
HCV inhibitor – inhibitors of hepatitis C virus infection; hit rate 3.4% among 340,000; Potency, µM (series often up to 41.8 µM), inactives show top-dose activity change, negative = inhibition, hits mostly inhibitors; Huh7.5.1 HCVcc-Cre infection, luciferase reporter, 44 h; AID 651820; note: potency is the fitted concentration of half-maximal effect; % is set by controls: 0 for no effect and ±100 for the full control effect
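Cells (1,000/well) were plated 4 h before compound, then infected with HCVcc-Cre virus (~0.5 moi). After 44 h further culture, infection was read as luciferase luminescence following a 15 min substrate incubation at room temperature.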
Shiga toxin inh – blocks Shiga toxin action in Vero cells. Vero cells, Shiga toxin protein synthesis inhibition reporter. inhibition, % at 38.7 µM. hit rate 9.2% among 290,000. AID 2315; in the data active = inhibition mostly above about 28%, no sharp cut-off; inactive = mostly below about 43%; note: 0% is about no effect
Numbers without * were called inactive; ? = inconclusive; . = no result given; [ ] = another dose, or the depositor's remark. The list is not random: actives were taken first. Their share in the collection is about 21%. Unless noted, calls come from the whole dose curve; as a rule, active = well fitted curve in the direction sought with a large enough effect; inconclusive = small, poorly fitted or top-dose-only effect, or another doubt; inactive = no such curve, though single readings can be large; an effect the other way counts as inactive or inconclusive.

SMILES | CHX counter | AMA1-RON2 inh | Pf growth 48h | Pf growth 96h | HCV inhibitor | Shiga toxin inh
C#CCOCCOCCOCCNc1nc(N2CCN(C(=O)[C@H](Cc3ccc(O)cc3)n3cc([C@@H](N)C(C)CC)nn3)CC2)nc(N2CCN(C(=O)[C@H](Cc3cc4ccccc4[nH]3)n3cc([C@@H](N)C(C)CC)nn3)CC2)n1 (stereo partly drawn) | -2.5 | -10.3% | ? | ? | 25.1% | -5.5
N/C(=N\c1nc(CSc2ccc(Cl)cc2)cc(=O)[nH]1)Nc1ccccc1C(F)(F)F | -2.3 | 0.0% | 13.1µM* | ? | 6.3% | -3.5
Cc1ccc(-n2cnc3c(sc4nc(N5CCOCC5)c5c(c43)CCCC5)c2=O)cc1 | -2.7 | 3.7% | ? | -8.1% | ? | 8.1
CCCN1CCC(=O)N([C@H](CO)c2ccccc2)CC1 | -0.8 | 14.0% | 30.3% | -34.5% | 22.9% | -4.0
O=C(NCC(c1cccs1)N1CCOCC1)c1cc(-c2ccc(F)cc2)nc2ccccc12 (stereo not drawn) | 7.3 | -26.0% | ? | ? | 7.08µM* | 45.8
Cc1ccc(C)c(S(=O)(=O)NCc2ccc(C(=O)NCc3ccco3)cc2)c1 | 2.5 | -9.7% | ? | 9.28µM* | -13.2% | 11.9
Cc1[nH]c(-c2ccc(F)cc2)cc1C(=O)N1CCN(c2ccccc2F)CC1 | 3.3 | -12.6% | -50.9% | 3.7µM* | ? | 14.0
COc1ccc(-c2csc(N(CC3CCCO3)C(=O)c3cccs3)n2)cc1 (stereo not drawn) | 2.6 | 0.0% | . | -3.8% | ? | 20.0
CC(Sc1nnc(C2CC2)n1-c1ccccc1)C(=O)N1CCCC1 (stereo not drawn) | . | -2.7% | 33.2% | ? | 14.8% | .
CC(=O)Nc1nccc(-c2cc(-c3ccccc3)no2)n1 | 30.2* | 9.5% | 191.5% | 114.2% | -4.3% | 53.3*
CCCOc1ccc(C(=O)Nc2cccnc2)cc1 | 28.7* | 6.0% | 184.1% | 21.4% | -12.5% | .
CCOC(=O)c1c(S(=O)(=O)Nc2ccc(C)cn2)c(C)n(C)c1C | 5.5 | 11.5% | 16.8% | 10.4µM* | 8.4% | 5.2
Cc1ccc(S(=O)(=O)NCCCCCC(=O)Nc2nccs2)cc1 | -1.5 | -17.7% | 13.1µM* | 5.4% | -13.5% | 16.8
CC1Cc2ccccc2N1C(=O)CCS(=O)(=O)c1ccc2c(c1)NC(=O)CS2 (stereo not drawn) | -6.8 | 15.6% | -6.5% | 41.5% | -14.2% | -1.9
Cc1ccccc1CN(C)c1ccc(S(=O)(=O)N2CCN(C)CC2)cn1 | . | -7.0% | -10.8% | 20.4% | 15.0% | .
Cc1ccc(/C=N/NC(=O)c2nnn(-c3nonc3N)c2-c2ccc3c(c2)OCO3)s1 | 9.8 | 14.8% | 0.262µM* | ? | 23.1% | -2.3
O=C(C1CCN(S(=O)(=O)N2CCC3(CC2)OCCO3)CC1)N1CCc2ccccc2C1 | -1.7 | -9.6% | . | 5.22µM* | -9.9% | -9.8
CCCOC(=O)/C(=C\C=C\c1ccccc1)NC(=O)c1ccccc1 | 16.2* | 12.0% | -16.3% | 19.4% | -19.6% | 15.4
CCOC(=O)[C@@H](NC(=O)CC[C@H]1O[C@@H](n2ccc(=O)[nH]c2=O)[C@H](O)[C@@H]1O)C(C)C | . | 0.4% | . | . | . | .
Cc1cccc(C)c1-n1nnnc1C1c2ccccc2C(=O)N1CCc1ccc(O)cc1 (stereo not drawn) | . | 1.3% | . | . | . | .
C=CCn1c(SCn2nnc3ccccc3c2=O)nnc1-c1ccc(Br)cc1 | 9.0 | -0.5% | 0.3% | 1.3% | -26.7% | 37.5
CCc1ncc(CN2CCC(C(=O)Nc3cccc(-c4cscn4)c3)CC2)cn1 | -0.6 | -2.0% | -19.1% | ? | ? | 17.2
Cc1csc(=O)n1CCC(=O)OCC(=O)c1c(N)n(CC(C)C)c(=O)n(C)c1=O | . | -11.1% | -29.1% | 1.4% | ? | .
COc1ccc(OC)c(Nc2cc(C)nc3ccccc23)c1 | -1.2 | -15.8% | ? | ? | ? | 5.0
Cc1cccc2sc(NNC(=O)c3cc(-c4cccs4)nc4ccccc34)nc12 | -0.8 | 39.4% | ? | 4.15µM* | ? | 26.1
SMILES | CHX counter | AMA1-RON2 inh | Pf growth 48h | Pf growth 96h | HCV inhibitor | Shiga toxin inh
CCCCCOC(=O)NCC(O)c1ccccc1 (stereo not drawn) | 67.8* | -3.6% | 167.2% | 411.3% | -2.4% | 85.9*
CCN(CC)CCCOc1ccc(C)cc1Br | 5.9 | 10.6% | . | ? | -16.8% | 8.7
O=C(Oc1ccc(Cl)cc1)N1CCOCC1 | 15.6* | 10.9% | 45.5% | ? | -7.7% | 27.3*
CC(=O)Nc1ccccc1OCC(=O)NC1CCCCC1C (stereo not drawn) | . | -4.0% | 12.8% | 17.2% | 0.8% | .
O=C(CCc1ccc(Oc2cc([N+](=O)[O-])cc([N+](=O)[O-])c2)cc1)N1CCCCCC1 | 4.6 | ? | 7.38µM* | ? | ? | 22.5
Nc1nc(Sc2ccc(C(F)(F)F)cc2[N+](=O)[O-])n[nH]1 | -1.4 | 6.2% | . | ? | 16.1% | 17.7
CCOC(=O)[C@@H]1[C@H]2COc3cc(OC)ccc3[C@@H]2N2C(=O)N(c3ccc(Cl)cc3)C(=O)[C@@]12C | 15.7* | -4.8% | ? | ? | 5.7%[8.37 µM] | 29.4*
CN1CCC[C@H]1c1cccnc1 | . | -12.5% | 5.3% | 36.9% | -20.3% | .
O=C(NCCN1CCOCC1)c1ccc(/C=C2\Sc3ccccc3N(Cc3ccccc3F)C2=O)cc1 | -1.0 | -22.9% | ? | ? | ? | -1.5
OCC1CSC(=S)N1Cc1ccccc1 (stereo not drawn) | . | 1.6% | . | . | . | .
CCc1c(C#N)c(N)nc(SCC(=O)OCc2ccccc2)c1C#N | -7.0 | -10.4% | 9.28µM* | ? | 4.1% | -49.5
CCCCN(Cc1ccco1)S(=O)(=O)c1ccc(-c2ccc(=O)[nH]n2)s1 | -2.3 | 0.0% | -3.7% | 14.7µM* | -2.0% | 3.4
C#CCNC(=O)C[C@@H]1C[C@@]2(C(=O)OC)CC(C)(C)CC=C2N(CCCCCCCC)C1=O | . | -0.7% | . | . | . | .
C[C@]12CC[C@@H]3c4ccc(O)cc4CC[C@H]3[C@@H]1CC[C@H]2O | 8.1 | . | . | . | . | 0.8
Cc1cccc(Nc2ncnc3c2cnn3C)c1 | 8.9 | 0.0% | 8.1% | -29.6% | 7.0% | 30.8
CCCCOc1ccc(C(=O)NNC(=O)c2cnccn2)cc1OC | . | 85.6% | . | . | 12.6µM* | .
O=C(OCc1ccccc1)c1c(-c2ccccc2)oc2c1C(OCCO)CCC2 (stereo not drawn) | . | -20.3% | . | . | . | .
Nc1ncc(-c2ccccc2)c(-c2ccc(OCc3ccccc3)cc2O)n1 | 2.1 | -10.4% | 11.7µM* | ? | 1.78µM* | -6.9
C[C@H]1CC[C@H]2C(=O)N3[C@H](c4ccccc4Br)[C@@H](C)CC[C@H]3C(=O)N2[C@@H]1c1ccccc1Br | -2.2 | . | ? | 5.22µM* | -13.1%[8.37 µM] | -6.6
COc1ccc(NC(=O)c2ccccc2-c2ccccc2)cc1 | -7.1 | -7.8% | -18.8% | 141.8% | -28.1% | 17.8
O=C(NC(=S)NNC(=O)c1cnccn1)c1ccc(Cl)cc1 | 9.4 | 22.6% | 4.15µM* | ? | ? | 16.3
CCOC(=O)C1CCCN(C(=O)c2cc(S(=O)(=O)N3CCCCC3)c[nH]2)C1 (stereo not drawn) | -1.4 | 7.1% | 14.1% | 59.2% | 9.4% | -4.9
COc1ccccc1N/C(N)=N/c1nc(CSc2ccc(C)cc2)cc(=O)[nH]1 | -3.8 | 36.1% | 0.0% | ? | ? | -5.7

Screens: PubChem, National Center for Advancing Translational Sciences (NCATS)
